NPC1 prom act – qHTS Assay for NPC1 Promoter Activators; Huh7 NPC1 promoter luciferase reporter, 24 h; Potency, µM (top dose mostly 9.22 µM), for inactives: top-dose activation, actives largely listed as activators; 2.4% of 320,000 active; AID 485313, 2010; further: % of control where 0% means no effect; nearly all actives have a fitted effect of over 60% in size
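NPC1 promoter–luciferase Huh7 cells; 24 h compound; luminescence.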
FLuc counter – qHTS profiling assay for firefly luciferase inhibitor/activator using purifed enzyme and Km concentrations of substrates (counterscreen for miR-21 project) | Luciferin 4-monooxygenase (Photinus pyralis), P08659 | purified FLuc, Km substrates, luminescence inhibition | Potency, µM (doses to about 57.5 µM), for the others: top-dose activity change, negative = inhibition, usual class: inhibitors | 6.9% of 360,000 active;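 further: plate controls were vehicle for no effect and reference inhibitor for full effect; nearly all actives have a fitted effect of over 55% in size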
Target sequence (P08659 whole entry, looked up): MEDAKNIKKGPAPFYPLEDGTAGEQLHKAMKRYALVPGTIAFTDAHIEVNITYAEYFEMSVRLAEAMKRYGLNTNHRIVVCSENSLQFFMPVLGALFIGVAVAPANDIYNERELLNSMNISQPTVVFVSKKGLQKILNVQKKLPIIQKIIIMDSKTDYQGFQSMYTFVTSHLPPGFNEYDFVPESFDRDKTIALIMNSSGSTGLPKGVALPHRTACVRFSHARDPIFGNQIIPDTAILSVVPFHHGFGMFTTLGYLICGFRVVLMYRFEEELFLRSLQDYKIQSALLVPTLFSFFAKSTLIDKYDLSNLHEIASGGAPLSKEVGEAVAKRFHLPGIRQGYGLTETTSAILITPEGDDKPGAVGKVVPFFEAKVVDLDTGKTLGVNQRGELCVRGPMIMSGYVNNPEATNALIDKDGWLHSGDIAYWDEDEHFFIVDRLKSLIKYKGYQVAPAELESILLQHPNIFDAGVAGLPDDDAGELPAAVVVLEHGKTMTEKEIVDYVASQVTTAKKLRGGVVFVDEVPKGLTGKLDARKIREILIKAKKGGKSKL
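Purified P. pyralis luciferase, 10 nM final, with Km-level 10 uM D-luciferin and 10 uM ATP in 50 mM Tris acetate pH 7.5, 10 mM Mg acetate, 0.01% Tween-20, 0.05% BSA; 6-point qHTS titration about 60 µM downward; luminescence read.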
SMN2 splice up – qHTS Assay for Enhancers of SMN2 Splice Variant Expression | HEK293 SMN2-luciferase splicing reporter, luminescence, 30-36 h | Potency, µM (top dose mostly 46.1 µM), for the others: top-dose activity change, positive = activation, usual class: activators | 2.8% of 210,000 active; further: % of control where 0% means no effect; nearly all actives have a fitted effect of over 55% in size
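HEK293 cells carry an SMN2 […]–luciferase reporter in which exon 7 inclusion puts luciferase in frame. Cells were plated 10-12 h before compound addition, then incubated 30-36 h at 37C. ONE-Glo luminescence was read; sodium butyrate at 4.5 mM final served as control.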
Rab9 promoter act – qHTS Assay for Rab9 Promoter Activators. Huh7 Rab9 promoter-luciferase reporter, luminescence, 24 h. Potency, µM (highest dose often 9.22 µM), for the others: at the top dose activation, negative = inhibition, hits mostly activators. 2.8% of 320,000 active. AID 485297, 2010; further: % of control where 0% means no effect; nearly all actives have a fitted effect of over 60% in size
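Luminescence read-out: Huh7 cells stably expressing Rab9-luciferase, treated 24 h with compound at 37 °C, then lysed with luciferase reagent for 10 min at ambient before reading.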
ELG1 DNA repair – qHTS screen for small molecules that inhibit ELG1-dependent DNA repair in human embryonic kidney (HEK293T) cells expressing luciferase-tagged ELG1; HEK293T ELG1-luciferase reporter, luminescence, 16 h; DNA damage induced by 5-fluorouridine; Potency, µM (highest dose often 46.1 µM), inactives show top-dose activity change, negative = inhibition, hits mostly inhibitors; 2.3% of 330,000 active; AID 504467, 2011; further: on the % scale 0 is the no-effect control and ±100 the full control effect; nearly all actives have a fitted effect of over 55% in size
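Step one: seed 2,000 cells per well. Step two: pin-transfer compound or DMSO alongside 5-fluorouridine. Step three: incubate 16 hr, 37 °C, 5% CO2. Step four: add ONE-Glo, wait 30 min, read luminescence.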
ELG1 genotox – qHTS screen for small molecules that induce genotoxicity in human embryonic kidney (HEK293T) cells expressing luciferase-tagged ELG1 | Potency, µM (series often up to 46 µM), for inactives: at the highest dose activity change, positive = activation, actives largely listed as activators | HEK293T ELG1-luciferase reporter, luminescence, 16 h | AID 504466, 2011 | 1.3% of 330,000 active; further: % of control where 0% means no effect; nearly all actives have a fitted effect of over 60% in size
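After overnight (16 hr) compound treatment at 37 °C, ELG1-luciferase HEK293T cells were lysed with ONE-Glo; luminescence quantified 30 min later at room temperature.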
* marks the source's active call; other numbers are inactive results; ? = inconclusive; . = not tested or not shown; [ ] = another dose, or the depositor's remark. Only some compounds are listed: those with a hit (about 9.3% of all), similar ones and a draw of the others. The call rests on the fitted dose curve; in most records, active means well fitted curve in the direction sought with a large enough effect; inconclusive means small, poorly fitted or top-dose-only effect, or another doubt; inactive means no such curve, though single readings can be large; an effect the other way counts as inactive or inconclusive. Potency means the concentration at half of the fitted maximal effect.

SMILES | NPC1 prom act | FLuc counter | SMN2 splice up | Rab9 promoter act | ELG1 DNA repair | ELG1 genotox
Cc1[nH]n(-c2ccccc2)c(=O)c1/C=C1\C=NN=C1c1ccccc1 | -1% | 12µM* | . | 0% | ? | 12%
COc1cccc(/C=N/NC(=O)CSc2ccccc2C)c1O | -25% | ? | -98% | -27% | -19% | ?
Cc1ccc(CS(=O)(=O)c2ccc(C(=O)N3CCCCC3)cc2[N+](=O)[O-])cc1 | 0% | -12% | -27% | 2% | -23% | -9%
COc1ccccc1Cn1c(C)nc2ccccc21 | -5% | 4% | . | -9% | ? | -4%
COc1ccc(CC(=O)Nc2sc3c(c2C(N)=O)CCCC3)cc1 | -2% | -8% | . | -6% | ? | -2%
O=C(N/N=C/c1ccsc1)C1CC1 | 9% | -10% | . | 12% | 9% | 0%
O=c1c2ccccc2c(/C=N/c2n[nH]c(CCCO)n2)c(O)n1-c1ccccc1Cl | -2% | 17µM* | 5% | -2% | -18% | 1%
Cc1nc2c(C(=O)NCCc3ccc(Cl)cc3)cnn2c(C)c1Cc1c(F)cccc1Cl | . | 0% | . | . | . | .
O=c1[nH]cnc2scc(-c3ccc(-c4ccccc4)cc3)c12 | 1.1µM* | 1.2µM* | 14µM* | 1.1µM* | ? | 1.8µM*
O=C(N/N=C/c1cccc(C(F)(F)F)c1)c1ccc(O)cc1 | -3% | 17µM* | 11% | 14% | 17% | 7%
O=C(c1cc(COc2ccc(F)cc2Cl)on1)N1CC2C[C@@H]3CC1C[C@H](C2)C3 | 3.2µM* | 6.7µM* | . | 2.5µM* | ? | 9.2µM*
COc1ccc(/C=C/C(=O)NCCOc2ccc(C)cc2)cc1 | -1% | ? | 13% | 1% | ? | 1%
O=C(Nc1ccc2oc(=O)c(C(=O)O)cc2c1)Oc1ccccc1 | . | . | -14%[9.22 µM] | . | . | .
O=C(NC(N1CCOCC1)C(Cl)(Cl)Cl)c1ccco1 (centres undefined) | ? | 8.5µM* | . | ? | ? | 16µM*
Cc1cc(C(=O)N=Nc2c(O)n(C(C)C)c3ccccc23)n[nH]1 | 4% | -10% | . | 19% | -24% | -1%
CCCNC(=O)Nc1nc2ccccc2s1 | 2.2µM* | 9.5µM* | . | 2.5µM* | ? | ?
COc1cccc(C=O)c1OCCCOc1cccc2cccnc12 | ? | ? | . | 4.5µM* | ? | 18µM*
CN(c1ccc(O)cc1)S(=O)(=O)c1ccc2ccccc2c1 | ? | 19µM* | . | 4µM* | ? | ?
COc1cc(-c2nnc(COC(=O)c3cc(C)nc4ccc(C)cc34)o2)cc(OC)c1OC | -1% | 5% | -5% | -1% | ? | 1%
NC(=O)c1c(NC(=O)c2cccnc2Cl)sc2c1CCCC2 | -2% | 19µM* | 3% | 0% | ? | 8%
CN(C)S(=O)(=O)c1ccc(C(=O)NCCSc2ccccc2)cc1 | ? | ? | 18% | ? | ? | 10µM*
Nc1nnc(SCCOc2cccc(Br)c2)s1 | 13% | ? | -2% | 14% | ? | 9%
O=C(Nc1cccc(F)c1)Nc1ccccn1 | 3.2µM* | 13µM* | 23% | 2.8µM* | ? | 26%
CC(C)(C)c1ccc(C(=O)Nc2ccc(F)cc2)s1 | 0.71µM* | 1.2µM* | . | 0.63µM* | ? | 2.9µM*
Cc1cc(NC(=O)/C=C/c2ccco2)ccc1NC(=O)c1ccccc1 | 0% | ? | . | 10% | 9% | 0%
SMILES | NPC1 prom act | FLuc counter | SMN2 splice up | Rab9 promoter act | ELG1 DNA repair | ELG1 genotox
Cn1c(N=Nc2ccccc2)nc2ccccc21 | 0.71µM* | 0.48µM* | 0.63µM* | 0.4µM* | ? | 1.2µM*
Cc1ccc(NC(=O)CN(C)CC(=O)Nc2ccccc2Oc2ccccc2)cc1 | -6% | 4% | -9% | 3% | -4% | -1%
CNC(=O)NC(=O)C(C)OC(=O)CCCSc1nc2ccccc2s1 (centres undefined) | -1% | ? | -2% | -4% | 0% | -4%
CCC(=O)c1ccc(-c2ccccc2)cc1 | 3% | 15µM* | ? | 2% | ? | ?
C=CCn1c(C)cc(C(=O)COc2nncc3ccccc23)c1C | 1.4µM* | 15µM* | ? | ? | ? | 10µM*
C=CCNC(=O)/C(=C\c1ccc([N+](=O)[O-])cc1)NC(C)=O | 1% | 8% | -20% | 0% | 4% | 0%
O=C(O)COc1ccc(/C=C/C(=O)c2ccc3ccccc3c2)cc1 | 3% | 0.95µM* | . | 14% | 0% | 8%
O=C(Cc1cccs1)N1CCN(S(=O)(=O)c2ccc(F)c(F)c2)CC1 | -5% | 0% | . | -6% | 11% | -1%
C/C(=N\NC(=O)c1ccc(CN2CCOCC2)cc1)c1ccc(NC(=O)c2ccccc2)cc1 | ? | ? | 11µM* | ? | ? | ?
Cc1nnc(NC(=O)c2ccc3c(c2)OCO3)s1 | ? | 13µM* | . | 3.5µM* | ? | ?
CC1CCCN(c2ncnc3c2cnn3-c2ccc(Cl)cc2)C1 (centres undefined) | -38% | 0.095µM* | . | -29% | ? | 1%
CCC(NC(=O)OC(C)(C)C)C(=O)Oc1ccc2c3c(c(=O)oc2c1)CCC3 (centres undefined) | 2% | -19% | 3% | -5% | 5% | 8%
Cc1ccc2c(ccn3cc4c(c(=O)n(C)c(=O)n4C)c23)c1 | 4% | 2.7µM* | -6% | -16% | -5% | ?
CCN(CC)c1ccc(NC(=O)CN2CCN(c3ccccc3F)CC2)cc1 | 2% | 0% | 9% | -4% | -18% | -3%
Cc1ccc(Cl)cc1NC(=O)CCCn1c(=O)c2cccn2c2cccnc21 | . | -2% | . | . | . | .
CCn1cc(Br)c(C(=O)NCc2ccco2)n1 | . | 2% | 13% | . | . | .
Oc1c(C=C2N=c3ccccc3=N2)sc(=S)n1-c1ccccc1 | -5% | -8% | -24% | -3% | 8% | 0%
O=c1c2cnn(-c3ccccc3)c2nc(-c2ccco2)n1-c1ccccc1 | -3% | -8% | . | -3%[1.84 µM] | 6.3µM* | -20%

Assay outcomes: PubChem BioAssay, National Center for Advancing Translational Sciences (NCATS)
